Screening results: PubChem, several laboratories
APP 5'UTR act – activates APP 5'UTR luciferase reporter; SH-SY5Y APP 5'UTR luciferase reporter, luminescence; zero percent = DMSO vehicle wells; activation, % at 2 µM; hit rate 1% among 190,000; AID 1276;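 active means activation above a set limit, based on mean plus 3 SD of controls, cut at about 140% in these data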
hcDAF-12 act – H. contortus DAF-12 activation, primary screen; HEK293 hcDAF-12 lit1-tk-luc reporter, luminescence; 0% DMSO, 100% Δ7-dafachronic acid; activation, % at 6.8 µM; hit rate 1.4% among 370,000;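 active means activation above the mean of all tested compounds plus 3 SD, cut at about 5.5% in these data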
ssDAF-12 act – S. stercoralis DAF-12 activation, primary screen | HEK293 ssDAF-12/GRIP1 lit1-tk-luc reporter, luminescence; % of 3 µM dafachronic acid response | hit rate 1% among 370,000 | activation, % at 6.8 µM;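 active means activation above the mean over all tested compounds plus 3 SD, cut at about 0.9% in these data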
NF-kB neuron act – compounds increasing NF-kB expression in human neuronal cells; NF-kB reporter expression; stronger effect = higher value; hit rate 1.6% among 190,000; fold change at 12.5 µM; AID 1239; in the data active means fold change above about 3.3
hgDAF12 agonist – hgDAF-12 agonism, primary luciferase screen. HEK293 GAL4-hgDAF12 UAS-luciferase reporter, agonist luminescence; normalized to butyrate control. activation, % at 6.8 µM. hit rate 1.8% among 370,000;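 active means activation above a cutoff set at the mean of all screened compounds plus 3 SD, cut at about 10% in these data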
hgDAF12 ag – confirmation of H. glycines DAF-12 agonists. shares compounds with hgDAF12 agonist. HEK293 GAL4-hgDAF12 luciferase reporter, agonist mode; percent of butyrate response. activation, % at 6.8 µM. hit rate 80% among 3,300;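 active means mean activation over triplicate wells above the hit cutoff derived from the earlier primary screen, cut at about 11% in these data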
LXRb DAF12 ctr – LXR-beta agonism as DAF-12 counter-screen. 3,300 tested, under 10 active. shares compounds with hgDAF12 agonist. activation, % at 6.8 µM. AID 743051. HEK293 Gal4-LXR luciferase reporter, 24 h;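 active means mean activation of the triplicate above a set limit carried over from the primary screen, none filed active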
Target sequence (P55055 whole entry, looked up, the tested form may be a part): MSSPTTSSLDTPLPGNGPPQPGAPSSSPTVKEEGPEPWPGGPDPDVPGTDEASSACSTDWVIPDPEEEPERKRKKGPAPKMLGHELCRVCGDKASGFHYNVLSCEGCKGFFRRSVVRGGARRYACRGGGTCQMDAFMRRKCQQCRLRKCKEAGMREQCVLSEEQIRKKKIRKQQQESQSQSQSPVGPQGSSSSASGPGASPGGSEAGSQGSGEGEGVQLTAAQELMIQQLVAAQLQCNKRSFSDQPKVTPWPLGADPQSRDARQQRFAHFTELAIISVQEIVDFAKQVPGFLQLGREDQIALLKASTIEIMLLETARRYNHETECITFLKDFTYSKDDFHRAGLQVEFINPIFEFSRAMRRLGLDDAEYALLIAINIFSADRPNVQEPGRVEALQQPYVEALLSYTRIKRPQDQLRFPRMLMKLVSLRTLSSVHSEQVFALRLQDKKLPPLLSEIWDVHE
Numbers stand for hits; – = inactive; · = no result given. Only some compounds are listed: those with a hit (about 3.4% of all), similar ones and a draw of the others.

SMILES	APP 5'UTR act	hcDAF-12 act	ssDAF-12 act	NF-kB neuron act	hgDAF12 agonist	hgDAF12 ag	LXRb DAF12 ctr
c1ccc2c(c1)CC/C2=N/Nc1nc2ccccc2[nH]1	180	–	–	3.4	14	–	–
CC(C)(C)n1cnc2cc(NCc3ccc(Br)cc3)ccc21	·	–	–	·	17	13	–
COc1ccc(C(=O)NNC(=O)C(=O)Nc2ccc(C)cc2)cc1	·	–	–	·	–	·	·
Cc1ccc(-c2cc(C(=O)NCc3cccs3)no2)cc1	–	–	–	–	–	·	·
C#CCN1CC(N(C)CCOC(=O)c2ccc([N+](=O)[O-])cc2)CS1(=O)=O (configuration not stated)	·	–	–	·	–	·	·
O=C(Nc1ccc(NC(=O)c2cccs2)cn1)c1ccccc1	136	–	–	3.8	16	15	–
N#C/C(=C\c1ccc(N2CCOCC2)cc1)c1ccccc1	208	6.1	–	–	21	17	–
O=C(CCc1ccccc1)N[C@H]1[C@H](OC(=O)c2ccc3ccccc3n2)CCC[C@@]12C(=O)N(Cc1ccccc1)c1ccccc12	·	–	–	·	–	·	·
Cc1ccccc1C(=O)NC1CCCCCCC1	·	–	1.0	·	14.6	12.2	–
Oc1ccc(-c2nnc(-c3ccc(O)cc3)nn2)cc1	–	6.5	–	6.1	15	21	–
COc1ccc2occ(C(=O)c3cccs3)c2c1	–	–	–	4.3	15	13	–
O=C(Nc1ccccn1)c1ccc2c(=O)n3c(nc2c1)CCCCC3	·	–	–	·	20	15	–
COC(=O)c1cccc(NC(=O)c2onc3c2CCCC3)c1	–	6.0	–	10	17	18	–
Cc1ccc(-c2cn(-c3ccccc3)c(=S)[nH]2)cc1C	·	6.2	–	·	20	14	–
CCCC1CCC2(CC1)CCC2OC(=O)Nc1c(OC)cccc1OC (configuration not stated)	·	–	–	·	–	·	·
Cc1ccc(CONC(=O)c2ccccc2)cc1	·	–	–	·	15	11	–
COC(=O)c1cc(-c2ccc(C(C)=O)cc2)c(=O)n2c1CCC2	·	–	–	·	–	·	·
COc1ccc(C(=O)Nc2nc3ccccc3[nH]2)cc1	·	–	–	·	–	·	·
O=C(C1CCC1)N1CCc2cc(S(=O)(=O)C3CCN(Cc4ccc(F)cc4)CC3)ccc21	·	–	–	·	–	·	·
Cc1c(C(=O)OC2CCC(C)CC2)[nH]c2c1C(=O)CCC2 (configuration not stated)	148	–	–	4.9	15	21	–
CCCNC(=O)C1CC(=O)N(c2ccc(OCc3ccc(Cl)cc3)cc2)C1 (configuration not stated)	·	–	–	·	15	16	–
N#CCC[C@H]1CC[C@]2(CCCN(C(=O)c3ccc4ccccc4n3)C2)O1	·	–	–	·	–	·	·
COC(=O)c1ccc(OS(=O)(=O)N(C)C)cc1	–	–	–	–	20	–	–
C=CCNC(=O)CN(C(=O)Cc1ccc(Cl)cc1)c1cccc(Br)c1	·	–	–	·	–	·	·
O=C(CN(CCc1ccccc1)S(=O)(=O)c1ccccc1)N1CCOCC1	·	–	–	·	–	·	·
SMILES	APP 5'UTR act	hcDAF-12 act	ssDAF-12 act	NF-kB neuron act	hgDAF12 agonist	hgDAF12 ag	LXRb DAF12 ctr
CCC(C)NC(=O)c1ccc2c(Cl)c3c(nc2c1)CCC3 (configuration not stated)	·	–	–	·	18	–	–
COc1ccc2nc(SCC(N)=O)[nH]c2c1	–	–	–	–	–	·	·
CCOc1ncccc1C(=O)OCc1ccc(C(=O)OC)cc1	–	–	–	–	14.8	12.3	–
CC(C)n1nnnc1C1(C)Cn2nccc2C(=O)N1Cc1cccc(C(F)(F)F)c1 (configuration not stated)	·	–	–	·	–	·	·
CC(/C=N/NC(=O)c1c(Br)cnn1C)=C\c1ccccc1	–	–	–	–	–	·	·
COc1cc(C2Nc3ccccc3C(=O)N2c2ccc(Cl)cc2)c(Cl)cc1OCC(=O)O (configuration not stated)	–	–	–	–	14	–	–
COc1ccc(-c2cc(C(=O)NCc3ccccc3)no2)cc1OC	–	–	–	–	20	–	–
O=c1c2c(nc3cc(-c4ccccc4Cl)[nH]n13)CCS2	–	–	1.5	–	16.3	11.8	–
COc1ccc(C(=O)O/N=C(\N)c2ccccc2)cc1OC	·	–	–	·	17	12	–
CCOC(=O)c1ccc(OS(=O)(=O)c2ccccc2)c(OC)c1	–	–	–	3.8	16	11	–
Cc1ccc(/C=C/C(=O)c2ccc(N3CCOCC3)cc2)s1	–	–	–	–	14	–	–
O=C(Nc1ccccc1)C1CC(=O)N(Cc2ccccc2)C1 (configuration not stated)	·	–	–	·	–	·	·
N#Cc1ccccc1Sc1ccccc1C(=O)NCC(c1ccco1)N1CCCCC1 (configuration not stated)	·	–	–	·	–	·	·
CCN(CC)c1ccc(NC(=S)NC(=O)c2ccco2)cc1	–	–	–	–	16	–	–
O=c1c2c(nc3cc(-c4ccc(Br)cc4)[nH]n13)CCCC2	173.8	–	1.4	–	14.0	19.8	–
O=C(OCCN1CCCC12CCC(c1ccccc1)CC2)c1ccccc1 (configuration not stated)	·	–	–	·	–	·	·
COc1ccc(-c2nc(C#N)c(NCc3ccco3)o2)cc1	–	–	–	3.6	16	16	–
Cc1occc1C(=O)N/N=C/c1cnn(C)c1C	–	–	–	–	16	–	–
Cn1c(SCC2CCCCC2)nnc1-c1ccco1	·	–	–	·	15	15	–
Cc1ccc(C(=O)NCCCc2ccccc2)c(Cl)c1	·	6.5	–	·	15	11	–
CCOc1ccc(-c2cc(C(=O)NN=C3CCN(C)CC3)[nH]n2)cc1	–	6.0	1.1	–	13.3	–	–
O=C(NCCc1ccccc1)OCc1cn(Cc2ccc(F)c(F)c2)nn1	·	–	–	·	–	·	·
O=C(NCC1CCCO1)c1cc(-c2ccccc2F)no1 (configuration not stated)	·	5.6	–	·	19.6	33.3	–
Nc1nncn1C(=O)c1cccs1	–	–	–	–	–	·	·
CC(CCN1CCC(C(O)(c2ccccc2)c2ccccc2)CC1)Oc1ccc(F)cc1 (configuration not stated)	·	–	–	·	–	·	·
O=C(Nc1nccs1)c1cn2ccccc2n1	·	5.8	–	·	15	14	–
Cc1nc2ccccc2nc(C)c1=NOCc1cccc(F)c1	–	–	–	–	14.2	–	–
N/C(=N\OC(=O)/C=C/c1ccccc1)c1ccccc1	136	–	–	5.9	17	15	–
Cc1ccc(-c2nc3ccc(C)cn3c2Cc2ccsc2)cc1	·	–	–	·	17	–	–
